# Experimental data from publication PMC7862700, “An all-to-all approach to the identification of sequence-specific readers for epigenetic DNA modifications on cytosine”.
# Columns and labels:
# Assay in all cases: DAPPL (digital affinity profiling via proximity ligation, sequencing); 10 mM Tris-HCl pH 7.5, 50 mM NaCl, 1 mM DTT, 4% glycerol, room temperature, 30 min; GST-TFs on glutathione beads, 16-mer random dsDNA library, 0.1% formaldehyde crosslink after washing; high values mean tight binding
# FLI1 = molecular target: T1, FLI1 (Homo sapiens, UniProt Q01543 1-452); settings: protein: recombinant; tags: N-terminal GST; dsDNA, one strand shown
# T1 sequence: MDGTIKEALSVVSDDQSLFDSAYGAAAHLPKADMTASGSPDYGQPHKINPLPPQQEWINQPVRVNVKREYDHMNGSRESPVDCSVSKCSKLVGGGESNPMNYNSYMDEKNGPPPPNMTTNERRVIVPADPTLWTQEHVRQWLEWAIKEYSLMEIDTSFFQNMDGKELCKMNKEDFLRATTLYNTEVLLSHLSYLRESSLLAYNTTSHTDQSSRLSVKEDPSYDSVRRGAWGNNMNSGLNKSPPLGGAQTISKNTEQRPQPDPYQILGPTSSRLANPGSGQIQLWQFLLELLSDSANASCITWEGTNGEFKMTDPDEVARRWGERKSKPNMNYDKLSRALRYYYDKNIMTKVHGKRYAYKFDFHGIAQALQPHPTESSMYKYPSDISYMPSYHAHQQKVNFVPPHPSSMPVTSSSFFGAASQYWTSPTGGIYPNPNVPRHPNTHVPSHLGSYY
# Summary of the method: (§1)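 In yeast, human transcription factors were expressed with a GST fusion, then pulled down on glutathione beads and given DNA barcodes. Pooled with a tag-only sample, they were exposed to 200 nmole of a 16-mer random double-stranded DNA library (Tris/NaCl/DTT/glycerol buffer, room temperature, 30 min), washed, crosslinked with 0.1% formaldehyde, proximity-ligated using BsaI/T4 ligase for 1 h at 37 °C, PCR-amplified and read on an Illumina NextSeq500. Each hexamer's frequency of reads for a factor, divided by the matching frequency for the tag-only sample, gives the binding signal.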
# ELK1 = molecular target: T2, ELK1 (Homo sapiens, UniProt P19419 1-428); settings: protein: recombinant; tags: N-terminal GST; dsDNA, one strand shown
# T2 sequence: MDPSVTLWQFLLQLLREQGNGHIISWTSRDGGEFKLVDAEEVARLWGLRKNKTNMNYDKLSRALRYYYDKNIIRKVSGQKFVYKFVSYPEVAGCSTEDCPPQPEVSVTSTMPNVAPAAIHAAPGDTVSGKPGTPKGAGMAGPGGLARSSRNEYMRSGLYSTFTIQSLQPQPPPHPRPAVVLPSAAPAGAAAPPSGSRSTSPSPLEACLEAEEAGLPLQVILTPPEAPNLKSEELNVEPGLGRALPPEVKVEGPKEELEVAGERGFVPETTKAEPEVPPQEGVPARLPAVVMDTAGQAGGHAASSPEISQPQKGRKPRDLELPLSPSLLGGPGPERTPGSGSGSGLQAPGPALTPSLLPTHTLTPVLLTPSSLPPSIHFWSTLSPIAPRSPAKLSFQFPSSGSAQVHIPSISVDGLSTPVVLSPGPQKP
# Summary of the method: as §1
# GABPA = molecular target: T3, GABPA (Homo sapiens, UniProt Q06546 1-454); settings: protein: recombinant; tags: N-terminal GST; dsDNA, one strand shown
# T3 sequence: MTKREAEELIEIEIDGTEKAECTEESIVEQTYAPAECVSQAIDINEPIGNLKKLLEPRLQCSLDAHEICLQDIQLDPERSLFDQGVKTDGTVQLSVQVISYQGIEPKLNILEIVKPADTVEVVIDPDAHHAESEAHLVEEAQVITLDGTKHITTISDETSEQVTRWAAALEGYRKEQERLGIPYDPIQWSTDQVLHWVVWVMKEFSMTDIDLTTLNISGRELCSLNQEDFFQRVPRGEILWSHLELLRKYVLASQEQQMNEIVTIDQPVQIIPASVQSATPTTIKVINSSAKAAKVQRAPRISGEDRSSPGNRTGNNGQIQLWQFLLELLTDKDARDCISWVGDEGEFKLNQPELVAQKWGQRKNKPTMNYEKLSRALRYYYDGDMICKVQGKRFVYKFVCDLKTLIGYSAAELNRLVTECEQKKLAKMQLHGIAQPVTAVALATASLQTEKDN
# Summary of the method: as §1
# ERG = molecular target: T4, ERG (Homo sapiens, UniProt P11308 1-479); settings: protein: recombinant; tags: N-terminal GST; dsDNA, one strand shown
# T4 sequence: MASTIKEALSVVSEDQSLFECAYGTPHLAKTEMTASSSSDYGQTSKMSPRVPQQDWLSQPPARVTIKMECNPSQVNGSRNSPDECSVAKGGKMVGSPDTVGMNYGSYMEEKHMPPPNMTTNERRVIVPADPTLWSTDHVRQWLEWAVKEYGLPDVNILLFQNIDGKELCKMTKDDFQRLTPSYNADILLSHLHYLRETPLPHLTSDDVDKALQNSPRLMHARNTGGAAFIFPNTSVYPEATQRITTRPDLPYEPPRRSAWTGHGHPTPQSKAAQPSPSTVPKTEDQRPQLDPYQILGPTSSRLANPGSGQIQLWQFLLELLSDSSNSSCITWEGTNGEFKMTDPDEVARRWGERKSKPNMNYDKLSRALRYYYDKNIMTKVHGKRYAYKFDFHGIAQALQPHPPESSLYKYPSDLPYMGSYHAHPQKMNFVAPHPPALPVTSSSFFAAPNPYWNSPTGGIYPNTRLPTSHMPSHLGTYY
# Summary of the method: as §1
# ELF1 = ELF1 (Homo sapiens, UniProt P32519 1-619); settings: protein: recombinant; tags: N-terminal GST; dsDNA, one strand shown
# ELF1, sequence (P32519 whole entry): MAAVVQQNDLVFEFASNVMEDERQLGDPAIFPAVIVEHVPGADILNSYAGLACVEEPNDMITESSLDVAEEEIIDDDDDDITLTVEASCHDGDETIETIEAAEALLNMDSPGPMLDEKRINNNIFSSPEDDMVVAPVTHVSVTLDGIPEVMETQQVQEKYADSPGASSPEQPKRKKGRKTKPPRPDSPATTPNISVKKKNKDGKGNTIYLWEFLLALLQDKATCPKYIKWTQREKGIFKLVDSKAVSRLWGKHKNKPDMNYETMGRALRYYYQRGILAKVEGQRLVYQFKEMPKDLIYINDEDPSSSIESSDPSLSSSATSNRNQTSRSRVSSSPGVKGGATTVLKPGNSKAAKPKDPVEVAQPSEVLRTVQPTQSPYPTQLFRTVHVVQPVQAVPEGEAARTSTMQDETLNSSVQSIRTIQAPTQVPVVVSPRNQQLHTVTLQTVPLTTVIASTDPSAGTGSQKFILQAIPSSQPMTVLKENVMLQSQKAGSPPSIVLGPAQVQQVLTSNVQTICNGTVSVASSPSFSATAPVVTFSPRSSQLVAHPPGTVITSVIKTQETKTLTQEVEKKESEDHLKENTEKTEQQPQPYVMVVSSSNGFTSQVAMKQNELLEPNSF
# Summary of the method: as §1
# EHF = molecular target: T5, EHF (Homo sapiens, UniProt Q9NZC4 1-300); settings: protein: recombinant; tags: N-terminal GST; dsDNA, one strand shown
# T5 sequence: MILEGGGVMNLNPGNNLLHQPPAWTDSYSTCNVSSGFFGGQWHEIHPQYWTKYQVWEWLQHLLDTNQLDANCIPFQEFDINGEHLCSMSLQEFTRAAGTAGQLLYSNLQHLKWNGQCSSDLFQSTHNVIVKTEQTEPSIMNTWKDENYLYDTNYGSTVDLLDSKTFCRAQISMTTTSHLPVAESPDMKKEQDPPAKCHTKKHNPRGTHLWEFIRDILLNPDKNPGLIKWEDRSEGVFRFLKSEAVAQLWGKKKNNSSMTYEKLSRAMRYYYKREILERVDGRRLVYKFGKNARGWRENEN
# Summary of the method: as §1
# SPI1 = SPI1 (Homo sapiens, UniProt P17947 1-270); settings: protein: recombinant; tags: N-terminal GST; dsDNA, one strand shown
# Summary of the method: as §1
# SPIB = SPIB (Homo sapiens, UniProt Q01892 1-262); settings: protein: recombinant; tags: N-terminal GST; dsDNA, one strand shown
# SPIB, sequence (Q01892 whole entry): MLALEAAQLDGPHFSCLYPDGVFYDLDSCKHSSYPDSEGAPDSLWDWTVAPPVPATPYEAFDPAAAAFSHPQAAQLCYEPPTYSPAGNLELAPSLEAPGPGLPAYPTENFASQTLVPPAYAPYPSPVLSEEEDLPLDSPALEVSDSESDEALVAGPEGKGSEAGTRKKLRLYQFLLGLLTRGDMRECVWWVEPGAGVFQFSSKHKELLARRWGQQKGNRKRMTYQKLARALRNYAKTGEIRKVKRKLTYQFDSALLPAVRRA
# Summary of the method: as §1
# ELK3 = molecular target: T6, ELK3 (Homo sapiens, UniProt P41970 1-407); settings: protein: recombinant; tags: N-terminal GST; dsDNA, one strand shown
# T6 sequence: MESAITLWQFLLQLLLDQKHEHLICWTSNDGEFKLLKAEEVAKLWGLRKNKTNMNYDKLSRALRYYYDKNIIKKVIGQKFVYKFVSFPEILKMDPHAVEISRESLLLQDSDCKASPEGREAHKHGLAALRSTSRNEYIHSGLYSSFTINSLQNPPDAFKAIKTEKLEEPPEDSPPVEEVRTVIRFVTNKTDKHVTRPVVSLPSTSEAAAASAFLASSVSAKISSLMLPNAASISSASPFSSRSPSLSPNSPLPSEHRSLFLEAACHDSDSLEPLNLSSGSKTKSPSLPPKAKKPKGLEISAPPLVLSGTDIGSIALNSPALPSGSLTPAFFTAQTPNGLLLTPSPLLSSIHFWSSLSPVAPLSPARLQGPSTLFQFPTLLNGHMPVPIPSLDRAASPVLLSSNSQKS
# Summary of the method: as §1
# FEV = molecular target: T7, FEV (Homo sapiens, UniProt Q99581 1-238); settings: protein: recombinant; tags: N-terminal GST; dsDNA, one strand shown
# T7 sequence: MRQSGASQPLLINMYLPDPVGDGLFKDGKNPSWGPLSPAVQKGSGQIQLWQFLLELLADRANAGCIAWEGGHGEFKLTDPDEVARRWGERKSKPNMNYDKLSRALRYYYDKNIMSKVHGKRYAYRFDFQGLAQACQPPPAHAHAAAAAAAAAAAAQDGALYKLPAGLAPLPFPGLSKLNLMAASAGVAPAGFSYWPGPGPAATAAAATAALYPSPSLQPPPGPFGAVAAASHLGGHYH
# Summary of the method: as §1
# ETV5 = ETV5 (Homo sapiens, UniProt P41161 1-510); settings: protein: recombinant; tags: N-terminal GST; dsDNA, one strand shown
# ETV5, sequence (P41161 whole entry): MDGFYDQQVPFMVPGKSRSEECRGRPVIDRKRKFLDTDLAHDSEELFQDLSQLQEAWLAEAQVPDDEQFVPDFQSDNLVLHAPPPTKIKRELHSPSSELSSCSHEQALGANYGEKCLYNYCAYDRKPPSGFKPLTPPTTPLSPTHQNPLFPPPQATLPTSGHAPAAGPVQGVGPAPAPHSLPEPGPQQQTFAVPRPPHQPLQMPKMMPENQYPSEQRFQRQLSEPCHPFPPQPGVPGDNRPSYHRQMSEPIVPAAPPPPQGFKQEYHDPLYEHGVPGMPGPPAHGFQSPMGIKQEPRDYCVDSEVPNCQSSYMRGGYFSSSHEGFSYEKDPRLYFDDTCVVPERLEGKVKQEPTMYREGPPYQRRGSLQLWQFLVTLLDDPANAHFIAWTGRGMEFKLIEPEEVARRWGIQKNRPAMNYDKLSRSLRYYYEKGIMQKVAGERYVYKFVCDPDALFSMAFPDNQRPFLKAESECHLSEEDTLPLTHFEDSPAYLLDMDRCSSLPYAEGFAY
# Summary of the method: as §1
# HSF1 = HSF1 (Homo sapiens, UniProt Q00613 1-529); settings: protein: recombinant; tags: N-terminal GST; chain copies: 3; dsDNA, one strand shown
# HSF1, sequence (Q00613 whole entry): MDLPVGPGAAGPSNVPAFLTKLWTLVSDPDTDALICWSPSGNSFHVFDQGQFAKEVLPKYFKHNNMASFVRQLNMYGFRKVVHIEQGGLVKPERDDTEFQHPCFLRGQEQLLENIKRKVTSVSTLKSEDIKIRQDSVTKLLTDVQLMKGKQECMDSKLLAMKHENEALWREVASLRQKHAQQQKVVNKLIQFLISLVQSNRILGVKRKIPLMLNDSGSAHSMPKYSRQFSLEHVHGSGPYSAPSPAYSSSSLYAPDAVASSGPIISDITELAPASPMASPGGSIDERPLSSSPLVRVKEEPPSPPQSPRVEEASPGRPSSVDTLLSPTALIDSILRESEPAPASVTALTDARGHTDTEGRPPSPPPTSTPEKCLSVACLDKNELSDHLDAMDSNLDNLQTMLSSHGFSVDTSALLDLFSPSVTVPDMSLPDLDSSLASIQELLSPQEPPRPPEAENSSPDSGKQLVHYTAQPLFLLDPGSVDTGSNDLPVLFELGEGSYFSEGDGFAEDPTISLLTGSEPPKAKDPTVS
# Summary of the method: as §1
# SPIC = molecular target: T8, SPIC (Homo sapiens, UniProt Q8N5J4 1-248); settings: protein: recombinant; tags: N-terminal GST; dsDNA, one strand shown
# T8 sequence: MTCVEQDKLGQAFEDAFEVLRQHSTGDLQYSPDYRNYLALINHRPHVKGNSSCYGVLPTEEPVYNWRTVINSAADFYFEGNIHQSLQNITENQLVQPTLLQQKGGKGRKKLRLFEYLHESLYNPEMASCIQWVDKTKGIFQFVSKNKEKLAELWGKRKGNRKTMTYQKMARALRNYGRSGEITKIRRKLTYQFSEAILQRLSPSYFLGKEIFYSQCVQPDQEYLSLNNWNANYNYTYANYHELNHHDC
# Summary of the method: as §1
# ELF4 = ELF4 (Homo sapiens, UniProt Q99607 1-663); settings: protein: recombinant; tags: N-terminal GST; dsDNA, one strand shown
# ELF4, sequence (Q99607 whole entry): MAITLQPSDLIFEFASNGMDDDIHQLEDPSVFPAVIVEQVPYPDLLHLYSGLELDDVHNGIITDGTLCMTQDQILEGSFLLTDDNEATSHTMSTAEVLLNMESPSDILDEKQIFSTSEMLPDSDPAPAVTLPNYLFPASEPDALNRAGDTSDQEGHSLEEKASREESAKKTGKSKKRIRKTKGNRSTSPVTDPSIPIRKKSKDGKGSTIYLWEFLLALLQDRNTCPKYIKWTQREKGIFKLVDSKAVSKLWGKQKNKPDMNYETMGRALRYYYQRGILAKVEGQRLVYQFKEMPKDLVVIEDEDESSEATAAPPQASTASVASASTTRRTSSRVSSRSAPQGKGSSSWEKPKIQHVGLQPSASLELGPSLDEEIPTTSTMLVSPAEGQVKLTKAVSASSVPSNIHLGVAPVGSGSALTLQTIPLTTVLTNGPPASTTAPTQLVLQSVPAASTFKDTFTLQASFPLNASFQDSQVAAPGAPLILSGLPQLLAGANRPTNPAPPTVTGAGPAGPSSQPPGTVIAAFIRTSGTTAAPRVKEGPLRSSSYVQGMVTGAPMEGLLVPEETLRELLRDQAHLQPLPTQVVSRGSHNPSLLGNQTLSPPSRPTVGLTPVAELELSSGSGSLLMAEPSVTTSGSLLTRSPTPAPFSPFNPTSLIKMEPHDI
# Summary of the method: as §1
# ELK4 = molecular target: T9, ELK4 (Homo sapiens, UniProt P28324-2 1-405); settings: protein: recombinant; tags: N-terminal GST; dsDNA, one strand shown
# T9 sequence: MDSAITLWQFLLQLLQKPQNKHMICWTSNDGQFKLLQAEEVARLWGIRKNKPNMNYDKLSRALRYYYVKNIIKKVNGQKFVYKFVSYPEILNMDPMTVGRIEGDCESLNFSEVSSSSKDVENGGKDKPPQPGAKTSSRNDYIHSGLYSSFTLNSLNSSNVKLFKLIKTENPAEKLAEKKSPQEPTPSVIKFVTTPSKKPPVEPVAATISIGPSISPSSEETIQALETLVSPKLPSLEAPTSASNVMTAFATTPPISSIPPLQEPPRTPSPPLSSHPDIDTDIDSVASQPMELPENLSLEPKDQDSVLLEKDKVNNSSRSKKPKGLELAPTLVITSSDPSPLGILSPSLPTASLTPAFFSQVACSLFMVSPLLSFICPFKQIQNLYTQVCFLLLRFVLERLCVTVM
# Summary of the method: as §1
# ETV2 = molecular target: T10, ETV2 (Homo sapiens, UniProt O00321 1-342); settings: protein: recombinant; tags: N-terminal GST; dsDNA, one strand shown
# T10 sequence: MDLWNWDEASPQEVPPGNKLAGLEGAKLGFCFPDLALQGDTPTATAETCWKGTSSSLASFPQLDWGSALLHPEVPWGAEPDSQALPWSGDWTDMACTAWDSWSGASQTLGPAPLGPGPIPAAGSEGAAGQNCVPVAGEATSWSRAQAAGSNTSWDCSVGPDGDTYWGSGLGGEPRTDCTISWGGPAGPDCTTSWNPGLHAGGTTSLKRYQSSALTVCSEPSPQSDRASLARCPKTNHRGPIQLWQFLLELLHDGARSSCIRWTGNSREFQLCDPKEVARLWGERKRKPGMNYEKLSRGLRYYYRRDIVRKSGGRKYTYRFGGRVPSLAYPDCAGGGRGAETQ
# Summary of the method: as §1
# ELF3 = molecular target: T11, ELF3 (Homo sapiens, UniProt P78545 1-371); settings: protein: recombinant; tags: N-terminal GST; dsDNA, one strand shown
# T11 sequence: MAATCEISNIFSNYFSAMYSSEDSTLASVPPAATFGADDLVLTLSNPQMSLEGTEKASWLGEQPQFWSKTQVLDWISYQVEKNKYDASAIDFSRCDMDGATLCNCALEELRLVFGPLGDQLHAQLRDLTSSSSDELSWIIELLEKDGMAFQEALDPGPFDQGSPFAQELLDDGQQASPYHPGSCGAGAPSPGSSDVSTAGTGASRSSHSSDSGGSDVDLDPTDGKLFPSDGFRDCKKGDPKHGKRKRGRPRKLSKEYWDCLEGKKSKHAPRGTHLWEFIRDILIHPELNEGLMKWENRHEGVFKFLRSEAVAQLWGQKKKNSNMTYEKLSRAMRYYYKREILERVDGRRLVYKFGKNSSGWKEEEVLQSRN
# Summary of the method: as §1
# CRX = CRX (Homo sapiens, UniProt O43186 1-299); settings: protein: recombinant; tags: N-terminal GST; dsDNA, one strand shown
# CRX, sequence (O43186 whole entry): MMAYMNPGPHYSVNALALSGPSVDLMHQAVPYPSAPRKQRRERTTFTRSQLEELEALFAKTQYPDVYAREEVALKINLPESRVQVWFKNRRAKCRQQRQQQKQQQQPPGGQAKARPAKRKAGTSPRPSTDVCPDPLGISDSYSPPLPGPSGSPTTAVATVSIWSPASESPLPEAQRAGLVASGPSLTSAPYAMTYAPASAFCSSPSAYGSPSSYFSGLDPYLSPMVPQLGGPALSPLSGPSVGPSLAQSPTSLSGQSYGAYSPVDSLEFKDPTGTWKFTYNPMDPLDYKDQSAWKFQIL
# Summary of the method: as §1
# ETV1 = ETV1 (Homo sapiens, UniProt P50549 1-477); settings: protein: recombinant; tags: N-terminal GST; dsDNA, one strand shown
# ETV1, sequence (P50549 whole entry): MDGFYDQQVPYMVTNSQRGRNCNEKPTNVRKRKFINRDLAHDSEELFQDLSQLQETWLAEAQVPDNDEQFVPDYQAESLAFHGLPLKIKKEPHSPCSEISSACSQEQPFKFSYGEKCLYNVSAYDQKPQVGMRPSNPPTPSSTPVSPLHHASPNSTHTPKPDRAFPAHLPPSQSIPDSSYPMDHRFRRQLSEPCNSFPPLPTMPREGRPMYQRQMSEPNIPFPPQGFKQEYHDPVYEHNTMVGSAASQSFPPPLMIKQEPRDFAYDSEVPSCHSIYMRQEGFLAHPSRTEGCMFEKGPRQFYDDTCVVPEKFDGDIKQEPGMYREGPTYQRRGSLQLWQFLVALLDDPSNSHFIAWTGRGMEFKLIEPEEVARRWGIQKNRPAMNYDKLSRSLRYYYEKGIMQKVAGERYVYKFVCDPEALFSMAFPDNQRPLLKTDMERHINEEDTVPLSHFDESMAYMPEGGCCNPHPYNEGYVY
# Summary of the method: as §1
sequence,measurement,setting,value
GAATGT,binding signal,FLI1,"1.14 fold enrichment (6-mer frequency, TF over GST control)"
same,binding signal,ELK1,"1.11 fold enrichment (6-mer frequency, TF over GST control)"
same,binding signal,GABPA,"1.12 fold enrichment (6-mer frequency, TF over GST control)"
same,binding signal,ERG,"1.08 fold enrichment (6-mer frequency, TF over GST control)"
same,binding signal,ELF1,"1.03 fold enrichment (6-mer frequency, TF over GST control)"
same,binding signal,EHF,"1.13 fold enrichment (6-mer frequency, TF over GST control)"
same,binding signal,SPI1,"1.07 fold enrichment (6-mer frequency, TF over GST control)"
same,binding signal,SPIB,"1.12 fold enrichment (6-mer frequency, TF over GST control)"
same,binding signal,ELK3,"1.06 fold enrichment (6-mer frequency, TF over GST control)"
same,binding signal,FEV,"1.07 fold enrichment (6-mer frequency, TF over GST control)"
same,binding signal,ETV5,"1.07 fold enrichment (6-mer frequency, TF over GST control)"
same,binding signal,HSF1,"1.88 fold enrichment (6-mer frequency, TF over GST control)"
same,binding signal,SPIC,"1.11 fold enrichment (6-mer frequency, TF over GST control)"
same,binding signal,ELF4,"1.07 fold enrichment (6-mer frequency, TF over GST control)"
same,binding signal,ELK4,"1.07 fold enrichment (6-mer frequency, TF over GST control)"
same,binding signal,ETV2,"1.03 fold enrichment (6-mer frequency, TF over GST control)"
same,binding signal,ELF3,"1.2 fold enrichment (6-mer frequency, TF over GST control)"
same,binding signal,CRX,"1.02 fold enrichment (6-mer frequency, TF over GST control)"
same,binding signal,ETV1,"1.03 fold enrichment (6-mer frequency, TF over GST control)"
